SMILES strings stand for the structures. A number with no mark means an inactive call. Records with an inconclusive call do not appear. Calls of active or inactive are those of the source. The call rests on the fitted dose curve; in most records, active means well fitted curve in the direction sought with a large enough effect in the repeat runs; inconclusive means weak or mixed curves; inactive means no such curve, though single readings can be large; an effect the other way counts as inactive or inconclusive.

The nature of assay [1]: Human pregnane X receptor (PXR) small molecule agonists, qHTS cell viability counter screen (AID 1346977). Further: nearly all actives have a fitted effect of over 50% in size. Further: potency means the concentration at half of the fitted maximal effect. The essentials: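 After a 5hr pre-incubation, PXR-Luc HepG2 cells received compounds plus positive control in DMSO and were kept 24hr at 37C. Cell viability was quantified by fluorescence from CellTiter-Fluor added for the final hour.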
A short description of assay [2]: Caspase-3/7 induction in HepG2 cells by small molecules, qHTS assay (AID 1346978). Further: nearly all actives have a fitted effect of over 15% in size. Further: potency means the concentration at half of the fitted maximal effect. The procedure, abridged: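 Wild-type HepG2 cells (2,000/well) were settled 5 h at 37 C, 5% CO2, then exposed to compounds in DMSO for 17 h. Caspase-3/7 activity was read by luminescence 30 min after adding Caspase-Glo 3/7 reagent at room temperature.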
A short description of assay [3]: Caspase-3/7 induction in CHO-K1 cells by small molecules, qHTS cell viability counter screen (AID 1346979). Further: nearly all actives have a fitted effect of over 35% in size. Further: potency means the concentration at half of the fitted maximal effect. The essentials:
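Multiplexed with Caspase-Glo 3/7 in CHO-K1 cells, this counter screen added CellTiter-Fluor after 16hr of compound exposure and recorded fluorescence 1hr later.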
For orientation: qHTS replaces the single test concentration by a dilution series.

Assay [4] can be described thus: Caspase-3/7 induction in CHO-K1 cells by small molecules, qHTS assay (AID 1346980). Further: nearly all actives have a fitted effect of over 15% in size. Further: potency means the concentration at half of the fitted maximal effect. The procedure, abridged: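 Wild-type cells were seeded at 1,500 per well and settled 5 hr at 37 C, 5% CO2, then exposed to DMSO-dissolved compounds for 17 hr. Caspase-Glo 3/7 reagent was added, and luminescence was read after 30min at room temperature.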
A short description of assay [5]: Caspase-3/7 induction in HepG2 cells by small molecules, qHTS cell viability counter screen (AID 1346981). Further: nearly all actives have a fitted effect of over 30% in size. Further: potency means the concentration at half of the fitted maximal effect. The procedure, abridged:
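Wild-type HepG2 cells, 2,000/well, settled 5 hr at 37 C, 5% CO2 before compound addition. Viability read by CellTiter-Fluor fluorescence, reagent added after 16 hr compound exposure, then 1 hr at 37C, in the same wells as the caspase read.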

The target of assay [6] is Nuclear receptor subfamily 1 group I member 2 (Homo sapiens) (UniProt O75469). Description: Human pregnane X receptor (PXR) small molecule agonists, qHTS assay (AID 1346982). Further: nearly all actives have a fitted effect of over 35% in size. Further: potency means the concentration at half of the fitted maximal effect. The procedure, abridged:
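PXR-Luc HepG2 reporter cells (CYP3A4-driven luciferase) in 5% charcoal-stripped FBS medium, plated 5 h before compound addition, then treated 24 h at 37C. Luciferase read by ONE-Glo luminescence after 30 min at room temperature.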

Assay [7] has as its target Cytochrome P450 2D6 (Homo sapiens) (UniProt P10635). The experiment in a line: Cytochrome P450 Family 2 Subfamily D Member 6 (CYP2D6) small molecule antagonists: luciferase reporter qHTS assay (AID 1671196). Further: nearly all actives have a fitted effect of over 50% in size. Further: potency means the concentration at half of the fitted maximal effect. The procedure, abridged:
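Cell-free P450-Glo system: CYP2D6 with proluciferin substrate was pre-incubated with compound for 10 min, then reacted with NADPH regeneration for 1 h at room temperature. Luciferin product was detected after 20 min, and data were reported as relative luminescence units.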

For assay [8], the target named is Nuclear receptor subfamily 1 group I member 2 (Rattus norvegicus) (UniProt Q9R1A7). Description: Rat pregnane X receptor (rPXR) activation by small molecules, qHTS assay (AID 1346983). Further: nearly all actives have a fitted effect of over 20% in size. The conditions noted are these: rPXR luciferase reporter cells, One-Glo luminescence, 24 h; max activation: active compounds read high. The essentials: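 Cell-based rPXR luciferase reporter assay, 2,000 cells per well, rested 5hr at 37 C before compound addition in DMSO, then 24 hr at 37 C. One-Glo reagent was added and luminescence read after 30 min at room temperature.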

Assay [9] addresses Nuclear receptor subfamily 1 group I member 2 (Homo sapiens) (UniProt O75469). Description: CYP3A4 induction through human pregnane X receptor (PXR) by small molecules, qHTS assay (AID 1346984). Further: nearly all actives have a fitted effect of over 40% in size. The procedure, abridged: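 DPX-2 HepG2 cells carrying a PXR response element and CYP3A4-promoter luciferase construct, treated with compounds 24 hr at 37C. Then P450-Glo CYP3A4 Luciferin-IPA substrate (3uM final) for 3 hr at 37C, One-Glo added, luminescence read.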
On the % scale 0 is the no-effect control and ±100 the full control effect.

Nuclear receptor subfamily 1 group I member 2 (Homo sapiens), sequence (O75469 whole entry, looked up): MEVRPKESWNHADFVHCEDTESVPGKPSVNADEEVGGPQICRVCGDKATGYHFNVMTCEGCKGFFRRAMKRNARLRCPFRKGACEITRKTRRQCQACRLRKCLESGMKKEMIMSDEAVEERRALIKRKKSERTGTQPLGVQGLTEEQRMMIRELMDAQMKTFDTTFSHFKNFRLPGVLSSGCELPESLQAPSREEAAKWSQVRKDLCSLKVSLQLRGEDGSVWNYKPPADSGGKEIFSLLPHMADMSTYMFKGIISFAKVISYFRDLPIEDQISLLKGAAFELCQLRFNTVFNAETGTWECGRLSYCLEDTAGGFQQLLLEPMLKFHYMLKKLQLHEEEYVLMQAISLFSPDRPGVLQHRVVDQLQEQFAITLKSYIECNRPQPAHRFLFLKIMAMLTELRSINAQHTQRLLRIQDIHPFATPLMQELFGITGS
Cytochrome P450 2D6 (Homo sapiens), sequence (P10635 whole entry, looked up): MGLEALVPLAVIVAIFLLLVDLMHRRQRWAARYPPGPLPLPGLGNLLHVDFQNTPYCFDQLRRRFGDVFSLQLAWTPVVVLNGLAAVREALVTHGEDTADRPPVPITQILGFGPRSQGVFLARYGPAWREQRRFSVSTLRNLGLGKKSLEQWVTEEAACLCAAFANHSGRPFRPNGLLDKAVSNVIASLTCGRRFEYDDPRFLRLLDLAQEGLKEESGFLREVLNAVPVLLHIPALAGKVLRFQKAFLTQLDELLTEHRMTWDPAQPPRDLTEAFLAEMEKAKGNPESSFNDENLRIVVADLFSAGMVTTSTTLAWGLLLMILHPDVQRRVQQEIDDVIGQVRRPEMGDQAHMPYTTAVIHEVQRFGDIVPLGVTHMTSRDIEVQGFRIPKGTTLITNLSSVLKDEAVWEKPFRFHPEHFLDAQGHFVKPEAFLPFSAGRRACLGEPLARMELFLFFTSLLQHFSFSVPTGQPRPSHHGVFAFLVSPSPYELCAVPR
Nuclear receptor subfamily 1 group I member 2 (Rattus norvegicus), sequence (Q9R1A7 whole entry, looked up): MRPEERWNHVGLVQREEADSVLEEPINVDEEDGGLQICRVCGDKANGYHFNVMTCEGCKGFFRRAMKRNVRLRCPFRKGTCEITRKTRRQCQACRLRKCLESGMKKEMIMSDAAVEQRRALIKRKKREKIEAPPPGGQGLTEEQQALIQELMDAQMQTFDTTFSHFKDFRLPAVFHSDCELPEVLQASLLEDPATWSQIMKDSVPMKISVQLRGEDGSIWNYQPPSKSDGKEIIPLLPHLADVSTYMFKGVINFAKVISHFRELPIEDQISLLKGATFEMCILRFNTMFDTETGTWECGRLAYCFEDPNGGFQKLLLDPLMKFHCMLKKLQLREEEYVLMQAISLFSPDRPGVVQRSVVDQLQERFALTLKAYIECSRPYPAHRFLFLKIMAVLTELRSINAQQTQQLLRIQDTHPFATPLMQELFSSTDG

Regarding `CCCCCCCCCCCCCC[P+](CCCC)(CCCC)CCCC` (tested in a mixture with another compound), the Potency is 12.3 µM (active) in assay [1]; 27.5 µM (active) in assay [2]; 7.74 µM (active) in assay [3]; 24.5 µM (active) in assay [5]; 7.74 µM (active) in assay [6]; 0.113 µM (active) in assay [7]. Besides, the Potency result in [4] was “inactive”.
`O=S1(=O)CC(Cl)(Cl)C(Cl)(Cl)C1`: the Potency in assay [1] was 2.73 µM (active); in assay [3] it was 0.686 µM (active); in assay [4], 0.486 µM (active); in assay [5], 17.2 µM (active); in [6], 0.545 µM (active). Besides, the Potency entry in assay [2] and in [7] was “inactive” in each case.
With `Nc1ccc2cc(S(=O)(=O)O)cc(O)c2c1N=Nc1ccccc1C(F)(F)F`, the results for the Potency in [1], in assay [3] and in assay [5] were 61.1 µM (active), 54.5 µM (active) and 54.5 µM (active), respectively. Moreover, the Potency result in assay [2], in assay [4], in assay [6] and in assay [7] was “inactive” throughout.
As to `CCCCCCCCCCCCCCCS(=O)(=O)Oc1ccccc1`, the Potency result in [1], in [2], in [3], in [4], in [5] and in assay [6] was “inactive” throughout. In addition, the Potency entry in assay [7] was “inactive”.
Turning to `CN(C)C(=O)C1(N2CCCCC2)CCN(CC[C@@]2(c3ccc(Cl)c(Cl)c3)CN(C(=O)c3ccccc3)CCO2)CC1`, the Potency in assay [1] was 25.5 µM (active); in [2] it was 45.4 µM (active); in [3], 28.6 µM (active); in [4] it was 57.1 µM (active); in assay [5], 50.9 µM (active); in assay [6] it was 20.3 µM (active). Moreover, the Potency in assay [7] is 6.63 µM (active).
Regarding `O=c1cccccc1O`, the Potency entry in [1], in assay [2], in assay [4], in [5] and in assay [7] was “inactive” throughout. The figures for the Potency in [3] and in assay [6] were 7.84 µM (active) and 69.9 µM (active), respectively.
Take `O=C1C=CC(=O)N1c1ccc(Cc2ccc(N3C(=O)C=CC3=O)cc2)cc1`: the Potency is 61.1 µM (active) in assay [1], 6.11 µM (active) in [3], 68.6 µM (active) in [5] and 4.86 µM (active) in [6]. Also, the Potency entry in assay [2], in [4] and in [7] was “inactive” throughout.
Take `CO[Si](CCCNc1ccccc1)(OC)OC`: the Potency entry in assay [1], in assay [2], in [3], in assay [4], in assay [5] and in [6] was “inactive” throughout. Moreover, in assay [7], the Potency result was “inactive”.
In the case of `CCCCCCCCCCC=O`, the Potency entry in [1], in [2], in [3], in assay [4], in [5] and in [6] was “inactive” throughout. For the same molecule, the Potency entry in assay [7] is “inactive”.
As to `CCC(N)(CO)CO`, the Potency entry in [1], in assay [2], in [3], in [4], in assay [5] and in [6] was “inactive” each time. Besides, the Potency entry in assay [7] is “inactive”.
`CCC(C)(C)C1CCCCC1OC(C)=O` (stereo unspecified): the Potency result in [1], in assay [2], in assay [3], in [4], in [5] and in assay [6] was “inactive” in each case. Besides, the Potency result in assay [7] is “inactive”.
For `CC(=O)OCC(C)OC(C)=O` (stereo unspecified), the Potency result in assay [1], in assay [2], in [3], in [4], in assay [5] and in [6] was “inactive” throughout. Besides, the Potency entry in [7] was “inactive”.
With `O=C(O)c1c(Cl)cccc1Cl`, the Potency result in assay [1], in assay [2], in assay [3], in [4], in assay [5] and in assay [6] was “inactive” throughout. In addition, in assay [7], the Potency result was “inactive”.
Consider `CSc1ccc(C(=O)c2[nH]c(=O)[nH]c2C)cc1`, for which the Potency entry in [1], in [2], in assay [3], in assay [4], in [5] and in [6] was “inactive” in each case. Moreover, the Potency entry in [7] is “inactive”.
In the case of `C/C=C(\C)C(=O)OCc1ccccc1`, the Potency result in assay [1], in [2], in assay [3], in assay [4], in assay [5] and in assay [6] was “inactive” in each case. Further, the Potency result in assay [7] was “inactive”.
Turning to `Clc1ccc2n[nH]nc2c1`, the Potency result in assay [1], in assay [2], in assay [3], in assay [4], in [5] and in assay [6] was “inactive” each time. For the same molecule, the Potency result in assay [7] is “inactive”.
Consider `CC(C)(C)NC(=O)[C@@H]1C[C@@H]2CCCC[C@@H]2CN1C[C@@H](O)[C@H](Cc1ccccc1)NC(=O)[C@H](CC(N)=O)NC(=O)c1ccc2ccccc2n1`, for which the Potency in assay [1] was 19.6 µM (active); in assay [2] it was 69.5 µM (active); in assay [3] it was 19.6 µM (active); in [4], 61.9 µM (active); in [5], 27.7 µM (active). In addition, the max activation in assay [8] is 7.59%. Further, the Potency result in assay [9] was “inactive”.
For the molecule `Cc1cc(N)c(S(=O)(=O)O)cc1Cl`, the Potency entry in assay [1], in [2], in assay [3], in assay [4], in assay [5] and in [7] was “inactive” throughout.
Consider `CCCCCCCCCCn1cc[n+](CCCCCCCCCC)c1C`, for which the Potency in assay [1] is 19.4 µM (active); in assay [2], 48.6 µM (active); in assay [3], 6.87 µM (active); in assay [5], 68.7 µM (active); in assay [7], 1.26 µM (active).
Take `COc1ccc(C(=O)/C(Br)=C\C(=O)O)cc1`: the results for the Potency in assay [1], in [3] and in [7] were 61.1 µM (active), 54.5 µM (active) and 63.3 µM (active), respectively. The Potency result in [2] and in assay [9] was “inactive” each time. Besides, the max activation in assay [8] was -6.96%.

The values above are taken from PubChem BioAssay (Tox21).
